Only a selection was taken, and hits are over-represented in it overall.
GALK inhibitor: inhibits human galactokinase; P51570; recombinant GALK, Kinase-Glo ATP luminescence, 1 h; Potency, µM (series often up to 57.5 µM), for the others: at the top dose activity, negative = inhibition, usual class: inhibitors; 44,000 tested, under 10 active; AID 1347072;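 also: plate controls were full GALK reaction for no effect and reaction lacking GALK for full effect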
Target sequence (P51570 whole entry, looked up): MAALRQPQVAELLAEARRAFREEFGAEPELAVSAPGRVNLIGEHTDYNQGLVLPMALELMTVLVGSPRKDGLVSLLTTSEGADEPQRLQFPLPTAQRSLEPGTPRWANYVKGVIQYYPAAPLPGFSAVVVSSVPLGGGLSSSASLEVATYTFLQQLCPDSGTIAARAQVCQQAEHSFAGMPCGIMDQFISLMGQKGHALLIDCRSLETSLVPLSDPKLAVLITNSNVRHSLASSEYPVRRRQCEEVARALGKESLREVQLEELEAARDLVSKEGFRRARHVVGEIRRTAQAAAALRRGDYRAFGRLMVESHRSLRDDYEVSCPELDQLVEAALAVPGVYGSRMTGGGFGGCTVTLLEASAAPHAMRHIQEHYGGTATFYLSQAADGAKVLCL
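Human GALK (5 nM) was incubated with 35 uM ATP and 100 uM galactose in 20 mM HEPES pH 8.0 with MgCl2, NaCl, DTT and BSA for 1 h at room temperature. Remaining ATP was measured by Kinase-Glo Plus luminescence.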
HTT promoter inh: HTT promoter inhibition | Potency, µM (top dose mostly 57.5 µM), for inactives: at the highest dose activity change, negative = inhibition, usual class: inhibitors | HEK293 HTT promoter firefly luciferase reporter, 24 h | actives 0.93% (n = 48,000); also: potency is read from the fitted curve at half-maximal effect; nearly all actives have a fitted effect of over 50% in size
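Firefly luciferase readout (Dual-Glo, 10 min RT) after 24 h, 37 °C compound exposure (final up to 57.5 uM) of HEK293 reporter cells cultured 24 h beforehand; PTC124 at 50 uM final as control inhibitor; activity scaled vehicle 0%, zero RLU -100%.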
HTT-AS promoter: activates huntingtin-antisense promoter activity | HEK293 HTT-AS promoter firefly luciferase reporter, 24 h; response scale: percent change from vehicle, -100% = no light | Potency, µM (titrated, usually from 57.5 µM), for the others: at the top dose activity change, positive = activation, actives largely listed as activators | actives 0.24% (n = 48,000); also: potency is read from the fitted curve at half-maximal effect; nearly all actives have a fitted effect of over 55% in size
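Quantitative HTS used concentration series of up to 57.5 uM final on HEK293 luciferase reporter cells, 24 h at 37 degrees C. Readout was Dual-Glo firefly luminescence.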
NTMT1 inhibitor: inhibitors of human N-terminal methyltransferase NTMT1. Q9BV86. NTMT1 MTase-Glo SAH luminescence, purified enzyme. Potency, µM (series often up to 114 µM), for the others: top-dose activity change, negative = inhibition, usual class: inhibitors. actives 2.5% (n = 59,000). AID 1645870;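 also: potency is read from the fitted curve at half-maximal effect; plate controls were DMSO vehicle for no effect and no enzyme for full effect; nearly all actives have a fitted effect of over 65% in size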
Target sequence (Q9BV86 whole entry, looked up): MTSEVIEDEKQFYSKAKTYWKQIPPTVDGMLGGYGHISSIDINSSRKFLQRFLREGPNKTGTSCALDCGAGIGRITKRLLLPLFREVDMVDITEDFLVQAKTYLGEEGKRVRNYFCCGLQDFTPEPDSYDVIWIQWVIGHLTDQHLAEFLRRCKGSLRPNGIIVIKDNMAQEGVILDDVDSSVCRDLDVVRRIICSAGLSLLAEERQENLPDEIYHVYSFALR
TSG101-PTAP inh: inhibitors of HIV-1 PTAP binding to human TSG101, validation. Potency, µM (doses to about 115 µM), actives largely listed as inhibitors. Q99816. 44,000 tested, under 10 active. Fluorescence polarization, FITC-PTAP peptide/Tsg101, 20 min; also: potency is read from the fitted curve at half-maximal effect; 0% is about no effect
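FITC-labeled PTAP peptide (50 nM final) binding to Tsg101 binding domain (10 uM final) read by fluorescence polarization after 20 min at r.t. in HEPES pH 7.5 buffer. Actives by CRC class, <25 µM.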
B2AR arrestin ag: agonists recruiting beta-arrestin to human beta2-adrenergic receptor; Potency, µM (doses to about 46.1 µM), actives largely listed as activators; AID 1347077; 44,000 tested, under 10 active; HTLA Tango cells, beta-arrestin recruitment, luciferase luminescence, 18 h;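 also: potency is read from the fitted curve at half-maximal effect; 0% = DMSO and full agonism = EC100 isoproterenol or metaproterenol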
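Receptor–beta-arrestin recruitment read by tTA-responsive luciferase: compound titrations (up to 46 µM) incubated 18 h with Tango cells, then luminescent substrate 15 min at room temperature. Concentration-response fits classified by r2, efficacy and activity.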
Active calls of the source: *; i = inactive; ? = inconclusive; · = no result given; ! = a repeat was not active; [ ] = another dose, or the depositor's remark. Calls follow the shape of the dose curve; as a rule, active = well fitted curve in the direction sought with a large enough effect; inconclusive = small, poorly fitted or top-dose-only effect, or another doubt; inactive = no such curve, though single readings can be large; an effect the other way counts as inactive or inconclusive.

SMILES | GALK inhibitor | HTT promoter inh | HTT-AS promoter | NTMT1 inhibitor | TSG101-PTAP inh | B2AR arrestin ag
CN[C@@H](C)C(=O)N[C@H](C(=O)N1CCC[C@H]1C(=O)Nc1sc(-c2ncco2)nc1-c1ccccc1)C1CCCCC1 | · | · | · | 12% | · | ·
COc1ccc(-c2cc(C(=O)N3CCN(c4ccccc4OC)CC3)c3cc(C(C)C)ccc3n2)cc1 | 0% | ? | -23% | 7% | i | i
CCCCOC(=O)c1ccc(NC(=O)c2cc(=O)c3ccccc3o2)cc1 | -2% | -17% | 0% | ? | i | i
CCc1ccc(CCOc2ccc(CC3SC(=O)NC3=O)cc2)nc1 (stereo not given) | · | -8% | -13% | 32µM*! | · | ·
O=C(O)c1ccc(-c2noc(-c3cccc(Cl)c3)n2)cc1 | · | · | · | -18% | · | ·
CCN(CC)CCOc1ccc(C(=C(Cl)c2ccccc2)c2ccccc2)cc1 | · | -9% | 24µM* | -25%[57.5 µM] | · | ·
COc1ccc(CN2CCc3c(c(=O)n4ncc(C(=O)N5CCN(c6ccccc6OC)CC5)c4n3C)C2)cc1 | -2% | 1.8µM* | -88% | 18% | i | i
COC(=O)c1c(NC(=O)CCCOc2cccc(C)c2)sc2c1C(C(=O)OC)CC2 (stereo not given) | -4% | ? | -26% | 14µM* | i | i
C[C@@H]1COC(Nc2ccc3ncnc(Nc4ccc(OCc5nccs5)c(Cl)c4)c3c2)=N1 | · | ? | -32% | ? | · | ·
CC(=O)O[C@@H]1C[C@@]23C[C@@]24CC[C@H](OC2OC[C@@H](O)[C@H](O)[C@H]2O)C(C)(C)[C@@H]4CC[C@H]3[C@]2(C)CC3OC4(C[C@@H](C)C3[C@@]12C)OCC1(C)OC14 (stereo not given in full) | · | · | · | -4%[12.6 µM] | · | ·
O=c1oc2ccccc2n1CCCOc1ccccc1Cl | -2% | 22% | 7.9µM* | 1% | i | i
COc1cc2nc(NC(=O)c3ccc(S(=O)(=O)N4CCc5ccccc54)cc3)sc2cc1OC | ? | 13µM* | -41% | 2% | i | i
CS(=O)(=O)c1ccc([C@@H](CC2CCCC2)C(=O)Nc2nccs2)cc1 | · | · | · | 3% | · | ·
CCN1CCN(C(c2ccc(Cl)cc2)c2ccc(Cl)cc2)CC1 | · | · | · | 6% | · | ·
Oc1cc(CNC(=S)/C=C/c2cc(O)c(O)c(Br)c2)cc(O)c1O | · | · | · | 45µM* | · | ·
O=C(Nc1sc2c(c1C(=O)Nc1cccc(Cl)c1)CCCC2)c1cccs1 | 2% | -11% | -31% | 25µM* | i | i
COc1ccc(NC(=O)c2noc3c2CSc2ccccc2-3)cc1Cl | -10% | 3% | 7% | 4% | i | i
CN(C)c1ccc(-c2ccc(=O)n(CC(=O)NCCc3ccccc3)n2)cc1 | · | · | · | 15% | · | ·
CCS(=O)(=O)c1cccc(C(=O)N2CCN(c3nc4c(C)ccc(Cl)c4s3)CC2)c1 | -4% | 11µM* | -48% | 4% | i | i
CCNC(=O)[C@@H]1CCCN1C(=O)[C@H](CCCN=C(N)N)NC(=O)[C@H](CC(C)C)NC(=O)[C@@H](C)NC(=O)[C@H](Cc1ccc(O)cc1)NC(=O)[C@H](CO)NC(=O)[C@H](Cc1c[nH]c2ccccc12)NC(=O)[C@H](Cc1cnc[nH]1)NC(=O)[C@@H]1CCC(=O)N1 | · | · | · | -4%[29.8 µM] | · | ·
CC(C)n1nc(-c2cc3cc(O)ccc3[nH]2)c2c(N)ncnc21 | · | ? | -44% | 79µM*! | · | ·
CCCCOc1ccc(C(=O)Nc2onc3c2CCCC3)cc1 | -2% | 38% | 13µM* | -5% | i | i
Cc1ccc(Cl)cc1-n1ncc2c(Nc3cccc(C)c3C)ncnc21 | 3% | ? | -18% | 5.6µM* | i | i
Cc1cccc(N2CCN(c3ccc(C(=O)O)cc3NC(=O)c3cccc(Cl)c3)CC2C)c1 (stereo not given) | 0% | -4% | -12% | 79µM* | i | i
N#Cc1cccc(S(=O)(=O)Nc2cnccc2C(=O)Nc2nc(-c3ccccc3)cs2)c1 | · | · | · | 22% | · | ·
SMILES | GALK inhibitor | HTT promoter inh | HTT-AS promoter | NTMT1 inhibitor | TSG101-PTAP inh | B2AR arrestin ag
CCCC(N[C@@H](C)C(=O)N1[C@H](C(=O)O)C[C@@H]2CCCC[C@@H]21)C(=O)OCC (stereo not given in full) | · | · | · | 6%[57.5 µM] | · | ·
Cc1cccc(-n2c3nc(=O)n(C)c(=O)c-3cc3ccc(Cl)cc32)c1C | 0% | -8% | -10% | -15% | i | i
Cc1ccc(NC(=O)c2cccc(N3CCCS3(=O)=O)c2)cc1C | -1% | 52% | 2.2µM* | -5% | i | i
CCn1c2c(c(=O)n3ncc(C(=O)Nc4cc(Cl)ccc4OC)c13)CN(Cc1ccc(OC)cc1)CC2 | -6% | -3% | -19% | -19% | i | i
COc1ccccc1NC(=O)c1c(NCc2ccc(C)o2)sc2c1CCCCC2 | 2% | 8% | 4% | 28µM* | i | i
Cc1ccc(Cl)cc1N1CCN(c2ncnc3c2nc2n3CCCCC2)CC1 | -5% | ? | -32% | -2% | i | i
CC(C)N(CCCCOCC(=O)NS(C)(=O)=O)c1cnc(-c2ccccc2)c(-c2ccccc2)n1 | · | · | · | -8%[57.5 µM] | · | ·
CCc1ccc(OCC(=O)Nc2ccc(Cl)c(-c3nc4cc(C)cc(C)c4o3)c2)cc1 | 0% | · | · | · | i | i
O=S(=O)(c1cccc(Cl)c1)n1c(/C=C/c2ccccc2Cl)nc2ccccc21 | 10% | -46% | ? | 6.3µM* | i | i
CC(C)(C)Nc1nc2cc(Cl)c(Cl)cc2nc1S(C)(=O)=O | · | · | · | 13%[57.5 µM] | · | ·
COc1ccc(C)cc1NC(=O)NCc1cccn1Cc1ccccc1 | -1% | -7% | -9% | 89µM* | i | i
CCCC(=O)c1cc(O)c(O)cc1O | · | ? | -36%[116 µM] | 40µM* | · | ·
Oc1cccc2cc(N3CCCC3)cnc12 | · | · | · | 10% | · | ·
COc1ccc2c(C)cc(SCC(=O)Nc3nsc(-c4ccccc4C)n3)nc2c1 | 2% | -9% | -28% | 5% | i | i
Nc1c(C(=O)c2ccccc2)sc(Nc2ccc(Cl)c(Cl)c2)c1C(=O)Nc1ccccc1 | -3% | 28µM* | -43% | -19% | i | i
COc1ccccc1N1CCN(S(=O)(=O)c2ccc(F)c(C(=O)Nc3ccc(C)c(F)c3)c2)CC1 | 0% | ? | -24% | 24% | i | i
O=C(O)c1ccc2cc(-c3ccc(O)c(C45CC6CC(CC(C6)C4)C5)c3)ccc2c1 | · | -18% | -9% | 50µM*! | · | ·
CN(C)CCN(C)C(=O)c1ccc(NC(=O)Nc2ccc(-c3nc(N4CCOCC4)c4ccn(CC(F)(F)F)c4n3)cc2)cc1 | · | ? | -47% | 22µM*! | · | ·
COc1ccc(-n2c(-c3ccco3)nc3c(cnn3-c3ccc(Cl)cc3)c2=O)cc1 | -2% | 35µM* | -53% | ? | i | i
COc1cccc(C2CC(=O)N3CN(C4CCCCC4)CSC3=C2C#N)c1 (stereo not given) | 0% | -20% | -16% | 11µM* | i | i
CCc1ccc2nc(N3CCC(C(=O)O)CC3)sc2c1 | 0% | 10µM* | -75% | 0% | i | i
CCc1cc2c(cc1CC)CC(NCC(O)c1ccc(O)c3[nH]c(=O)ccc13)C2 (stereo not given) | · | · | · | 3%[57.5 µM] | · | ·
